Assay results published in PubChem BioAssay.

Assays:
[1] = test system: Human papillomavirus type 1a protein E7 (residues 44-93); test: small molecules binding HPV E7 44-93 – biochemical, small-molecule microarray, residues 44-93, 635 nm fluorescence, primary screen (AID 1108); details: fluorescence 635 nm, higher = more signal;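 also: E7 fragment applied at 1 µg/mL in TBST for 1 h at 4 C; score combines spot fluorescence with its signal to noise ratio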
[2] = hepatitis C replication reporter changes, two-sided – Huh7 cells, luciferase reporter, HCV replication inhibitor project, primary screen (AID 1109); details: Huh7 HCV replicon luciferase reporter, 48 h; higher = more signal;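 also: huh7 hepatoma cells harbouring a luciferase neomycin HCV replicon reporter; luciferase luminescence as measure of HCV replicon replication; test concentration not given here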
[3] = target: Left-right determination factor 2 (Homo sapiens) (UniProt O00292); test: small molecules binding LEFTY2 protein – biochemical, small-molecule microarray, 635 nm fluorescence scan, primary screen (AID 1110); details: higher = more signal
Left-right determination factor 2 (Homo sapiens), sequence (O00292 whole entry, looked up): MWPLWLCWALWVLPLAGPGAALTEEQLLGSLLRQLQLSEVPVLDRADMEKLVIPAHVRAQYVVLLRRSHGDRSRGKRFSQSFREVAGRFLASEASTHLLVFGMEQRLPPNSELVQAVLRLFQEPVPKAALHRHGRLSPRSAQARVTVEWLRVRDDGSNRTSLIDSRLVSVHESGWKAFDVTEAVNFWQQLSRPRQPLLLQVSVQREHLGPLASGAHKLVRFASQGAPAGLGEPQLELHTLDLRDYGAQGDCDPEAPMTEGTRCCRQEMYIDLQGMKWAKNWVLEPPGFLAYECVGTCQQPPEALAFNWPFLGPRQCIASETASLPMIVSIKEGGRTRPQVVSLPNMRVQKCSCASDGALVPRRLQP

[4] = target: Calmodulin-1 (Homo sapiens) (UniProt P0DP23); test: small molecules binding calmodulin-1 with EGTA – biochemical, small-molecule microarray, Cy5-labelled CALM1, profiling panel (AID 1111); details: Cy5-CALM1 binding fluorescence, higher = more signal;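 also: labelled calmodulin applied in Tris saline Tween buffer holding calcium plus EGTA and DTT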
[5] = target: Calmodulin-1 (Homo sapiens) (UniProt P0DP23); test: small molecules binding Ca-loaded calmodulin-1 – biochemical, small-molecule microarray, Cy5-labelled CALM1, plus calcium, artefact control for SMM control-protein annotation, profiling panel (AID 1112); details: Cy5-CALM1 binding fluorescence, higher = more signal;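 also: score merges spot fluorescence with signal to noise from triplicate slides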
[6] = probe aWnt5a binding to arrayed compounds – biochemical, biotinylated probe, 635/667 nm fluorescence, primary screen (AID 1113); details: small-molecule microarray, higher = more signal;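 also: score merges 667 nm fluorescence intensity with signal-to-noise per printed feature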
[7] = probe aShh binding to arrayed compounds – biochemical, biotinylated probe, 635/667 nm fluorescence, primary screen (AID 1114); details: small-molecule microarray, higher = more signal;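 also: probe is biotin-labelled aShh protein from a stem cell growth factor screen; measures binding of labelled protein to compounds printed on the slide; score merges feature fluorescence at 667 nm with signal-to-noise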
[8] = probe aNog binding to arrayed compounds – biochemical, biotinylated probe, 635/667 nm fluorescence, primary screen (AID 1115); details: small-molecule microarray, higher = more signal;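 also: probe is biotinylated aNog protein used at 0.15 µg/mL for 1 h at 4 C; z-score combines 667 nm fluorescence of each spot with its signal to noise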
[9] = target: Torsin-1A-interacting protein 1 (Homo sapiens) (UniProt Q5JTV8); test: compound microarray binding of lysate hLAP1 – cell lysate, small-molecule microarray, COS7 lysate, 635/667 nm fluorescence, primary screen (AID 1116); details: 635 nm fluorescence, higher = more signal
Torsin-1A-interacting protein 1 (Homo sapiens), sequence (Q5JTV8 whole entry, looked up): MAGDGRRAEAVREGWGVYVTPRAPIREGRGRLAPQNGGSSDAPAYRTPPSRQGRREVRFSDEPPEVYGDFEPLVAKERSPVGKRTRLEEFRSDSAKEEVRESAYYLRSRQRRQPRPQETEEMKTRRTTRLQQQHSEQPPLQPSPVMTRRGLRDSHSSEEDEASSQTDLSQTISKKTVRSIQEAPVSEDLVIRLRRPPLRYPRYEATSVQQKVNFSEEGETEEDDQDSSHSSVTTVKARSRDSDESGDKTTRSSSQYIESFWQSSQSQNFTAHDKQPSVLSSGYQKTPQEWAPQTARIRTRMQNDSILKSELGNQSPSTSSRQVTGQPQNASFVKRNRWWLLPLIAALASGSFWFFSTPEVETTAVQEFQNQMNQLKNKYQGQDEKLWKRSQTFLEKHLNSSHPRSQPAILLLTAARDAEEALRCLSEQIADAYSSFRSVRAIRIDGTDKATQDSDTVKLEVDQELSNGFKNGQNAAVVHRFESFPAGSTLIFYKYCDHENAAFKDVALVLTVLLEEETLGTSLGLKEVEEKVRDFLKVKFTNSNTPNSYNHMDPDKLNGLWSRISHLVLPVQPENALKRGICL

[10] = target: Alpha-bungarotoxin (Bungarus multicinctus) (UniProt P60615); test: compounds binding labelled alpha-BTX control protein – biochemical, small-molecule microarray, Alexa647 label, 635/667 nm fluorescence, artefact control for SMM control protein annotation, profiling panel (AID 1117); details: alpha-BTX-A647 binding fluorescence, higher = more signal
Alpha-bungarotoxin (Bungarus multicinctus), sequence (P60615 whole entry, looked up): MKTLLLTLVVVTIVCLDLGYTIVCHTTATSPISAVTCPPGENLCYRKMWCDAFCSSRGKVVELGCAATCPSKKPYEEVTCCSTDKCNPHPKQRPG

| SMILES | composite z-score [1] | z-score [2] | composite z-score [3] | composite z-score [4] | composite z-score [5] | composite z-score [6] | composite z-score [7] | composite z-score [8] | composite z-score [9] | composite z-score [10] |
| --- | --- | --- | --- | --- | --- | --- | --- | --- | --- | --- |
| NC(=O)N1C(=O)C2C(C1=O)C1C=C(CCCO)C2C(C2CC2)N1Cc1cc2c(cc1Br)OCO2 (stereo not given) | -0.443 | -0.264 | -0.549 | 0.0653 | 0.357 | -0.12 | 0.0278 | -0.0065 | -0.111 | 0.515 |
| C=CCOC(=O)[C@H]1[C@@H]2C(=O)O[C@@H](c3ccccc3)[C@@H](c3ccccc3)N2[C@@H](c2ccc(OCCOC(=O)[C@H]3C[C@H]4C(=O)N[C@@H](CCCCN(C)C)C(=O)N4[C@H]3c3cccc(OCCO)c3)cc2)[C@]12C(=O)Nc1ccc(I)cc12 | 1.4 | -2.45 | 0.713 | -0.0131 | -0.12 | 0.108 | 0.0671 | 1.18 | 0.811 | 1.27 |
| COc1ccc([C@H]2C[C@H]3C(Br)=C[C@@]2(CO)C(=O)[C@]32CO2)cc1 | -0.368 | -2.02 | 0.122 | -0.282 | -0.38 | 0.0286 | -0.262 | -0.0827 | 0.291 | 0.0471 |
| O=C1O[C@H](c2ccccc2)[C@H](c2ccccc2)N2[C@H]1[C@@H](C(=O)NC[C@H](O)c1ccccc1)[C@]1(C(=O)Nc3ccc(C#CC4=CCCCC4)cc31)[C@H]2c1ccccc1OCCO | 1.06 | -3.16 | 0.155 | 1.42 | 0.944 | 0.0101 | 0.328 | 0.157 | 1.02 | 1.7 |
| COC(=O)[C@@]1(Cc2ccccc2)[C@H]2c3cc(C(=O)N4CCCC4)n(Cc4ccc(O)c(OC)c4)c3C[C@H]2CN1C(=O)c1ccccc1 | 1.35 | -1.7 | -0.943 | 0.556 | 0.0466 | 0.288 | 1.14 | 1.11 | 0.53 | -0.142 |
| COCC(=C=CC[C@H](O)c1ccccc1OCCO)CCO | 0.0008 | -0.266 | -0.378 | -0.0866 | -0.037 | -0.096 | 0.0723 | 0.509 | 1.34 | 0.804 |
| COC(=O)[C@@]1(Cc2ccccc2)[C@H]2c3cc(C(=O)N(C)C)n(CCc4c[nH]c5ccc(O)cc45)c3C[C@H]2CN1C(=O)c1ccccc1 | 1.32 | -2.07 | -0.119 | 1.2 | 0.0493 | 0.0031 | -0.0146 | 0.843 | 1.48 | 0.194 |
| C=C(CCCC)/C(=C/C[C@@H](OC(C)=O)c1ccccc1OCCO)c1cc(C(=O)OC)ccc1OC | 0.129 | -2.13 | -0.346 | -0.421 | -0.798 | -0.124 | -0.0769 | 0.0459 | -0.107 | 1.15 |
| O=C(CS)NCCCCCNC(=O)[C@H]1C[C@H]2C(=O)NCC(=O)N2[C@H]1c1ccc(O)cc1 | -1.12 | 0.464 | -0.55 | -0.0906 | -0.0879 | -0.256 | -0.214 | -0.175 | -0.736 | -0.129 |
| COC(=O)C(CC#Cc1ccc2c(c1)[C@]1(C(=O)N2)[C@H](c2ccccc2OCCO)N2[C@H](c3ccccc3)[C@H](c3ccccc3)OC(=O)[C@H]2[C@@H]1C(N)=O)C(=O)OC | 0.599 | -2.95 | -0.0862 | 1.33 | 0.116 | 0.349 | 0.679 | 2.29 | 1.21 | 2.45 |
| NC(=O)[C@@]1(Cc2ccccc2)N=C(c2ccc(OCCCO)cc2)O[C@H]1c1ccccc1 | -1.02 | -0.605 | -0.949 | 1.19 | 1.2 | -0.11 | 0.629 | 1.06 | 3.1 | -0.387 |
| COc1ccc(NC(=O)O[C@H]2[C@H](OC(=O)c3cc4ccccc4[nH]3)[C@@H](OC(=O)c3cc4ccccc4[nH]3)[C@@H](OC)O[C@@H]2CO)cc1 | -0.548 | -1.98 | 0.046 | 0.467 | -0.206 | -0.0512 | 0.0121 | -0.0612 | 1.04 | 0.243 |
| CCCC[C@H]1C[C@@H]1[C@@H]1N(P(=O)(c2ccccc2)c2ccccc2)C[C@@](O)(c2ccccc2)CC12CC2 | 0.713 | -2.71 | -1.06 | 1.96 | 1.03 | 0.145 | 0.149 | -0.753 | 0.727 | 0.217 |
| CN(C)CCCCCCNC(=O)[C@@H]1C[C@@H]2C(=O)N[C@@H](CCCC[N+](C)(C)C)C(=O)N2[C@@H]1c1ccc(O)cc1 | -1.27 | 1.61 | 0.839 | -1.01 | -0.702 | -0.216 | -0.358 | -0.277 | 0.964 | 0.257 |
| COC(=O)c1c(CC[C@@H](CO)NC(=O)NCCc2c[nH]c3ccccc23)oc(C(=O)Cc2ccccc2)c1C(=O)OC | 0.465 | -1.16 | 0.353 | -0.103 | -0.46 | 0.0657 | -0.0011 | -0.33 | 0.385 | -0.172 |
| C[N+](C)(C)CCCC[C@@H]1NC(=O)[C@H]2C[C@@H](C(=O)NCCCCCCNC(=O)CS)[C@@H](c3ccc(O)cc3)N2C1=O | -1.07 | -0.237 | -1.4 | -0.493 | 0.55 | -0.178 | -0.138 | -0.0604 | 1.51 | 0.539 |
| O=C1OCCC=C[C@H]2OC34C=CCN(Cn5nnc6ccccc65)C(=O)[C@H]3N(CCO)C(=O)[C@@H]4C12 (stereo not given in full) | -1.59 | -0.772 | -2.07 | -0.4 | 0.262 | -0.252 | -0.262 | 0.328 | -0.618 | 1.1 |
| C=CCC(OC(C)=O)[C@@H]1[C@@H](N(Cc2ccc(-c3cccc(C(F)(F)F)c3)o2)C(=O)c2cccc3ccccc23)c2cc(OCCCO)ccc2N1C(=O)Cc1ccc2ccccc2c1 (stereo not given in full) | -0.168 | 0.395 | -0.648 | 0.0134 | 0.242 | -0.0597 | 0.123 | -0.398 | 0.0212 | 0.794 |
| C=C(CCCC)/C(=C/C[C@H](OC(C)=O)c1ccccc1OCCO)c1cnc2ccccc2c1 | 0.984 | -2.75 | 0.0641 | -0.0602 | -0.796 | -0.0718 | -0.0709 | -0.327 | 0.469 | 0.887 |
| O=C1OCCC/C=C\[C@H]2OC34C=CCN(c5ccc6ccccc6c5)C(=O)[C@H]3N(CCCCCO)C(=O)[C@@H]4C12 (stereo not given in full) | -2.53 | -0.57 | -1.07 | -0.381 | -0.645 | -0.28 | 0.0141 | -0.0428 | -1.28 | -0.23 |
| COc1ccc(C#Cc2ccc3c(c2)[C@]2(C(=O)N3)[C@H](c3ccc(O)cc3)N3[C@H](c4ccccc4)[C@H](c4ccccc4)OC(=O)[C@H]3[C@@H]2C(=O)N2CCc3cc(OC)c(OC)cc3C2)cc1 | 1.36 | -1.11 | 0.406 | 1.02 | 0.745 | -0.0643 | -0.161 | -0.0503 | 0.7 | 1.67 |
| COc1ccc([C@H]2C[C@H]3C(I)=C[C@@H]2C(=O)[C@]32CO2)cc1 | -1.2 | -3.32 | 0.178 | -0.978 | -1.53 | -0.222 | -0.407 | -0.1 | 0.498 | 0.957 |
| CCCC1(C(=O)OC)C=C2C(=C(c3ccccc3)C(=O)C2C)CN1 (stereo not given) | -0.719 | -1.85 | 0.0193 | 0.155 | -0.253 | -0.0203 | 0.108 | 1.75 | 1.05 | 0.287 |
| CN1C(=O)C2C=CC(C(O)c3c(F)cccc3Cl)N(NC(=O)OC(C)(C)C)C2C1=O (stereo not given) | 1.3 | -0.28 | -0.0662 | 2.03 | 0.498 | 0.0718 | -0.167 | 1.46 | 2.03 | 1.35 |
| COc1ccc(C(O)C2C=CC3C(=O)N(C)C(=O)C3N2NC(=O)OC(C)(C)C)c2ccccc12 (stereo not given) | 1.5 | -1.45 | -0.107 | 1.56 | 0.47 | 0.246 | 0.275 | 1.8 | 0.163 | 1.17 |
| C=CCOC(=O)[C@H]1[C@@H]2C(=O)O[C@@H](c3ccccc3)[C@@H](c3ccccc3)N2[C@@H](c2ccc(OCCOC(=O)[C@@H]3C[C@@H]4C(=O)N5CCC[C@H]5C(=O)N4[C@@H]3c3cccc(OCCO)c3)cc2)[C@]12C(=O)Nc1ccc(I)cc12 | 1.39 | -1.46 | 0.872 | 0.784 | -0.0883 | -0.0758 | 0.0098 | 0.935 | -0.571 | 1.39 |
